Assay [1] concerns the target Estrogen receptor (Homo sapiens) (UniProt P03372). The experiment in a line: OT_ER_ERaERa_0480: Odyssey Thera (OT) 8-hour HEK293T Protein-Complementation Assay for Estrogen Receptor-alpha/-alpha Homodimer (AID 2283351).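 Note: rise in fluorescence from reassembled reporter fragments on ERα LBD homodimer in nucleus or whole cell.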 A digest of the protocol: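 HEK293T cells stably expressing a PCA pair of ER alpha LBD (residues 310-547) were dosed for 8 hours. The gain in fluorescence intensity, nuclear for agonists and whole-cell for antagonists, was measured by laser scanning cytometry against DMSO vehicle.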

The target in assay [2] is T1, Estrogen receptor (Homo sapiens) + Estrogen receptor beta (Homo sapiens) (UniProt P03372+Q92731). The experiment in a line: OT_ER_ERaERb_0480: Odyssey Thera (OT) 8-hour HEK293T Protein-Complementation Assay for Estrogen Receptor-alpha/-beta Heterodimer (AID 2283352). Summed up: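 Fluorescence increase from reconstituted reporter fragments, quantified by laser scanning cytometer, reflects ER-alpha/ER-beta heterodimer formation in human HEK293T cells. Exposure 8 h; positive-direction fitting against DMSO vehicle.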
T1 sequence (P03372 whole entry, looked up, the tested form may be a part): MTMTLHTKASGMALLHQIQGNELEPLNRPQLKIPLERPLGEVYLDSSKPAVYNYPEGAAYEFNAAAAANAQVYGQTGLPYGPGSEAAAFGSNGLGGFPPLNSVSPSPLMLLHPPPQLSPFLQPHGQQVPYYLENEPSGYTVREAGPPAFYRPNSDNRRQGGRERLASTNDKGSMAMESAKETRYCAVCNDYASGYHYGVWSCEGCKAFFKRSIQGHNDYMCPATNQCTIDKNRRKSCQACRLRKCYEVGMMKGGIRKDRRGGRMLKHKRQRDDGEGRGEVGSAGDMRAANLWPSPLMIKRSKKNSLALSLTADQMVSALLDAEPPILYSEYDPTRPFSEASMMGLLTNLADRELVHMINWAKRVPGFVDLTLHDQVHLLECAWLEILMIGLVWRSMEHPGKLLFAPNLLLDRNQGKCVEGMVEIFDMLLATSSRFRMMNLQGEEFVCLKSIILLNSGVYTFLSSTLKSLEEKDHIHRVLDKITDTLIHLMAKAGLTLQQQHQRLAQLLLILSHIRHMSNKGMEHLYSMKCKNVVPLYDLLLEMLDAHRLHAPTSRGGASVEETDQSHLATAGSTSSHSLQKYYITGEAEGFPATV
T1 sequence (Q92731 whole entry, looked up, the tested form may be a part): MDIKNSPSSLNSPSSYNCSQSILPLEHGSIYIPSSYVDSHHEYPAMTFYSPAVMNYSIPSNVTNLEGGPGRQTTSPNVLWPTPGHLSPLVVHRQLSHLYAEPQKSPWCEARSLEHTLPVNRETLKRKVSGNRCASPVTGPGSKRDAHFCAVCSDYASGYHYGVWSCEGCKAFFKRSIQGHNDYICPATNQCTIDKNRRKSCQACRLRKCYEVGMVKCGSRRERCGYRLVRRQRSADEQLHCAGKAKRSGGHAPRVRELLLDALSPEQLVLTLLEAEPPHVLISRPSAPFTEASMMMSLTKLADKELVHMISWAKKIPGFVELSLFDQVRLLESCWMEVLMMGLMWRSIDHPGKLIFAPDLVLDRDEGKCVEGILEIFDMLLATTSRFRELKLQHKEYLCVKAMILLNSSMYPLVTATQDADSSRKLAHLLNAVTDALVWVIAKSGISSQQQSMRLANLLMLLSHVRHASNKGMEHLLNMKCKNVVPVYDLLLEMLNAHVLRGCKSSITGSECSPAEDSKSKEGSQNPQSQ

The target in assay [3] is T1, Estrogen receptor (Homo sapiens) + Estrogen receptor beta (Homo sapiens). As to the kind of experiment: OT_ER_ERaERb_1440: Odyssey Thera (OT) 24-hour HEK293T Protein-Complementation Assay for Estrogen Receptor-alpha/-beta Homodimer (AID 2283356).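 Note: heteromer of ER alpha and ER beta binding domains; hits raise reporter fluorescence and both agonists and antagonists give an increase.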 Summed up:
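Fragment complementation between ER alpha (310-547) and ER beta (263-489) ligand-binding domains in HEK293T cells; signal read 24 h post-dosing by laser scanning cytometer. Gain of fluorescence relative to DMSO fitted.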

Assay [4] has as its target Estrogen receptor beta (Homo sapiens) (UniProt Q92731). The experiment in a line: OT_ER_ERbERb_0480: Odyssey Thera (OT) 8-hour HEK293T Protein-Complementation Assay for Estrogen Receptor-beta/-beta Homodimer (AID 2283357).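 Note: active means signal gain over DMSO baseline.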 Summed up:
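Fluorescence gain from complemented reporter fragments on ER-beta LBD homodimer in HEK293T was quantified against DMSO controls after 8 h treatment, fixation in 4% formaldehyde and Draq5 staining.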

In assay [5] the target is Nuclear receptor subfamily 1 group I member 2 (Homo sapiens) (UniProt O75469). As to the kind of experiment: NVS_NR_hPXR: NovaScreen (NVS) Nuclear Receptor Binding Assay for human Pregnane X Receptor (PXR) (AID 2283365).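 Note: a drop in FRET signal versus DMSO baseline means the compound binds.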 A digest of the protocol: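 Human PXR binding measured by TR-FRET in a cell-free format, 2 h exposure. Single-concentration duplicates at 25 uM preceded concentration-response retests of actives; endpoint fitted positively relative to DMSO, loss of signal indicating binding.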
Nuclear receptor subfamily 1 group I member 2 (Homo sapiens), sequence (O75469 whole entry, looked up): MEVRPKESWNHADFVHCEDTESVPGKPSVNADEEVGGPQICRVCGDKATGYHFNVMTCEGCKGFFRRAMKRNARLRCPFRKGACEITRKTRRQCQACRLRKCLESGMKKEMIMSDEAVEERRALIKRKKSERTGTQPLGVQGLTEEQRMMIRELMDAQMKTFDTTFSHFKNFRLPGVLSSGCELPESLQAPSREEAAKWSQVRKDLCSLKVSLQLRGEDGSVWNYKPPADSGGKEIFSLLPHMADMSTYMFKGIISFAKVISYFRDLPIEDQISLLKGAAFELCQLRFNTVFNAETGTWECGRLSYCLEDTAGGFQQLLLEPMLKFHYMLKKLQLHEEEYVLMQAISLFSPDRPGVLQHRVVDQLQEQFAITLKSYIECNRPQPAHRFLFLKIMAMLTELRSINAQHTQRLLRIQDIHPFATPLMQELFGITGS

Assay [6] concerns the target Androgen Receptor/SRC-1 Co-activator, AR (gene 367) (UniProt P10275). As to the kind of experiment: OT_AR_ARSRC1_0960: Odyssey Thera (OT) 16-hour HEK293T Protein-Complementation Assay for Androgen Receptor/SRC-1 Co-activator (AID 2283353).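 Note: actives raise the signal above DMSO so potency reflects increased AR and SRC-1 complex.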 A digest of the protocol:
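Endpoint is gain-of-signal N/C fluorescence ratio in the 488 nm channel versus DMSO, from at least 400 cells per image, measured 16 h post-dosing. Cells: HEK293T stably carrying split-Venus AR/SRC-1 complementation constructs.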

Assay [7] has the same target. As to the kind of experiment: OT_AR_ARSRC1_0480: Odyssey Thera (OT) 8-hour HEK293T Protein-Complementation Assay for Androgen Receptor/SRC-1 Co-activator (AID 2283354).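 Note: hits raise the complementation signal above DMSO so AC50 marks enhancers.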 A digest of the protocol:
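After 8 h dosing, stably expressing HEK293T cells with split-Venus AR/SRC-1 fusions were imaged (488, 635nm). The 488nm N/C ratio per image gave the endpoint, analysed in the positive direction against DMSO.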

In assay [8] the target is human Thyroid Receptor Alpha (TRa), THRA (gene 7067) (UniProt P10827). As to the kind of experiment: NVS_NR_hTRa_Antagonist: NovaScreen (NVS) Nuclear Receptor Binding Assay for human Thyroid Receptor Alpha Antagonism (TRa) (AID 2283362).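 Note: activity is loss of signal relative to DMSO baseline.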 A digest of the protocol: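 Actives from a duplicate 25 uM single-point screen were retested in concentration series. The cell-free antagonist-format binding assay was read by AlphaLISA chemiluminescence at 1 h, scored as signal loss relative to DMSO.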
human Thyroid Receptor Alpha (TRa), THRA (gene 7067), sequence (P10827 whole entry, looked up): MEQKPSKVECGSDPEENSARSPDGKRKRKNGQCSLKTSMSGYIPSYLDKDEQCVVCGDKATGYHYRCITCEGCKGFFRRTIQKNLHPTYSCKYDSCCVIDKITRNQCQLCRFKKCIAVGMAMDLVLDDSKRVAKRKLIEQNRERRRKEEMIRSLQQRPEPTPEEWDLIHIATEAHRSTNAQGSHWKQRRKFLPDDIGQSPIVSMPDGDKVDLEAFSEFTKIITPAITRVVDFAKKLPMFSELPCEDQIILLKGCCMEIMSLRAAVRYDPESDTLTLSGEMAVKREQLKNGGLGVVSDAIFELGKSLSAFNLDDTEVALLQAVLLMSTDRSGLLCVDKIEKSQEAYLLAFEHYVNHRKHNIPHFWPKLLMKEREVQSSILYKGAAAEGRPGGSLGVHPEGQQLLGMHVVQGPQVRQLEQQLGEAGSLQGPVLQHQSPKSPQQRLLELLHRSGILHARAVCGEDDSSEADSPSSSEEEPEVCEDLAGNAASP

Assay [9] deals with Agonist Androgen Response Element (ARE), AR (gene 367) (UniProt P10275). As to the kind of experiment: OT_AR_ARELUC_AG_1440: Odyssey Thera (OT) 24-hour CHO-K1 Luciferase Assay for Agonist Androgen Response Element (ARE) (AID 2283379). Summed up: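 Luminescence increase above DMSO, read after a 24 h compound treatment of CHO-K1 cells expressing an androgen response element luciferase reporter, gives the single primary endpoint; concentration-response fitting used the positive direction.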
Agonist Androgen Response Element (ARE), AR (gene 367), sequence (P10275 whole entry, looked up): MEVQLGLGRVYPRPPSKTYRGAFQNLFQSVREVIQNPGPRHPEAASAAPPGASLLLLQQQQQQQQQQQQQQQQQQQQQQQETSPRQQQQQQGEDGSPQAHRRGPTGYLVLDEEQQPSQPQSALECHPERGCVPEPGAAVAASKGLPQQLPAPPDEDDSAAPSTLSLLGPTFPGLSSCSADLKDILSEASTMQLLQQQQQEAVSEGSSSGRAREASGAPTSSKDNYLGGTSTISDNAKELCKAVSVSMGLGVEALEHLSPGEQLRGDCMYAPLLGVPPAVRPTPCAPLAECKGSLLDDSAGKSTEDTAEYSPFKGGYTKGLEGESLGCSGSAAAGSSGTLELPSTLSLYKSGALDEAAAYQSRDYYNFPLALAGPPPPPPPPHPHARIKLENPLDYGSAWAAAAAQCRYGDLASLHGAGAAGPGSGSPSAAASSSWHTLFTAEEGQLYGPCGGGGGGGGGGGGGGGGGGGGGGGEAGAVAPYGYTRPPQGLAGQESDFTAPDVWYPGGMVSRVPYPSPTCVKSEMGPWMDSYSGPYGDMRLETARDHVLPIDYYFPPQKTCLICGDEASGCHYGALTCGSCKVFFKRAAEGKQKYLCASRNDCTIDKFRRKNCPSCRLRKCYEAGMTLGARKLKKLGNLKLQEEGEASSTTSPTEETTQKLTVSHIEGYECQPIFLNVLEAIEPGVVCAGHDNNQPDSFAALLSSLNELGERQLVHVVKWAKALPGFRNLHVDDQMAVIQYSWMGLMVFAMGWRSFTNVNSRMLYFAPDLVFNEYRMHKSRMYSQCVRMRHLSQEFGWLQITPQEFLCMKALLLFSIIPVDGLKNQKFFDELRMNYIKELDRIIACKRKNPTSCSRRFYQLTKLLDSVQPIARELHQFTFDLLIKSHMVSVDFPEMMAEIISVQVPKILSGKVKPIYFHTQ

For assay [10], the target named is mouse Estrogen Receptor alpha (Era), Esr1 (gene 13982) (UniProt P19785). The experiment in a line: NVS_NR_mERa: NovaScreen (NVS) Nuclear Receptor Binding Assay for mouse Estrogen Receptor alpha (Era) (AID 2283378).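 Note: hit means loss of bound radioligand signal relative to DMSO.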 A digest of the protocol:
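Filter radiodetection of radioligand displacement from extracted receptor protein, measured 18 h post-dose. Single 25 uM concentration in duplicate initially, with concentration-series follow-up. Binding loss fitted relative to DMSO.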

In assay [11] the target is human Peroxisome Proliferator-activated Receptor alpha (PPARa), PPARA (gene 5465) (UniProt Q07869). As to the kind of experiment: NVS_NR_hPPARa: NovaScreen (NVS) Nuclear Receptor Binding Assay for human Peroxisome Proliferator-activated Receptor alpha (PPARa) (AID 2283359).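 Note: activity means loss of TR-FRET signal versus DMSO baseline.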 Summed up:
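One-hour incubation, cell-free extracted protein, TR-FRET binding readout; signal loss vs DMSO scored. Screen: 25 uM duplicates, confirmatory dose series for actives.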

The target in assay [12] is Peroxisome proliferator-activated receptor gamma (Homo sapiens) (UniProt P37231). As to the kind of experiment: NVS_NR_hPPARg: NovaScreen (NVS) Nuclear Receptor Binding Assay for human Peroxisome Proliferator-activated Receptor gamma (PPARg) (AID 2283370). A digest of the protocol:
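Fluorescence polarization readout of ligand binding to extracted human PPARg, measured at 2 h. Duplicate single-point screen at 25 uM, then concentration-series retesting; activity defined as signal loss versus DMSO.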

The target in assay [13] is rat Mineralocorticoid Receptor (MR), Nr3c2 (gene 25672) (UniProt P22199). The experiment in a line: NVS_NR_rMR: NovaScreen (NVS) Nuclear Receptor Binding Assay for rat Mineralocorticoid Receptor (MR) (AID 2283355). A digest of the protocol:
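Single-concentration duplicate screen (25 uM) of radioligand binding in adrenalectomized rat brain supernatant; scintillation detection 24 h after dosing. Positive and negative controls ran on each plate, and confirmed actives went to concentration-response.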

For assay [14], the target named is Glucocorticoid receptor (Homo sapiens) (UniProt P04150). As to the kind of experiment: NVS_NR_hGR: NovaScreen (NVS) Nuclear Receptor Binding Assay for human Glucocorticoid Receptor (GR) (AID 2283363).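 Note: activity is loss of specific radioligand binding signal relative to DMSO.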 A digest of the protocol:
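Single-readout cell-free binding: radioligand plus extracted receptor, 16-hour dosing, filter radiodetection; 25 uM duplicate primary, concentration series secondary.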

Records with an inconclusive call do not appear. Calls of active or inactive are those of the source. Rule for the calls: active = hit-call score of the fitted dose curve at least 0.9, where 1 is the maximum; inconclusive = response in the unintended direction; inactive = score below 0.9.

As a reminder, the AC50 is the midpoint of the concentration-response curve, whichever way the signal moves.

Peroxisome proliferator-activated receptor gamma (Homo sapiens), sequence (P37231 whole entry, looked up): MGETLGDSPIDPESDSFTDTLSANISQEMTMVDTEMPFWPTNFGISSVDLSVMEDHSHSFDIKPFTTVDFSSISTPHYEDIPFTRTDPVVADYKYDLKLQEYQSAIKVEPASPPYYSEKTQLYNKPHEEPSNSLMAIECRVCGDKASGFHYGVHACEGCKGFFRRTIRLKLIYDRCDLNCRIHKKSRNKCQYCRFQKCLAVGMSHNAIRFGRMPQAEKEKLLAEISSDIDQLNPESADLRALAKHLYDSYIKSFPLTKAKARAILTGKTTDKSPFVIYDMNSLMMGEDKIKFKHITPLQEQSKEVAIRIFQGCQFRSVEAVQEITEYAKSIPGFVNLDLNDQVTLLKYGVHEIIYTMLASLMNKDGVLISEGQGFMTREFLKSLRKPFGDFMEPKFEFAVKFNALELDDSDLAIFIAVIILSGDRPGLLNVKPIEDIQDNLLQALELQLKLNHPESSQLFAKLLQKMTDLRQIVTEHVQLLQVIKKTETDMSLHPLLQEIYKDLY
Estrogen receptor (Homo sapiens), sequence (P03372 whole entry, looked up, the tested form may be a part): as the sequence (P03372 whole entry, looked up, the tested form may be a part) above
Androgen Receptor/SRC-1 Co-activator, AR (gene 367), sequence (P10275 whole entry, looked up): as the sequence (P10275 whole entry, looked up) above
Estrogen receptor beta (Homo sapiens), sequence (Q92731 whole entry, looked up, the tested form may be a part): as the sequence (Q92731 whole entry, looked up, the tested form may be a part) above
human Peroxisome Proliferator-activated Receptor alpha (PPARa), PPARA (gene 5465), sequence (Q07869 whole entry, looked up): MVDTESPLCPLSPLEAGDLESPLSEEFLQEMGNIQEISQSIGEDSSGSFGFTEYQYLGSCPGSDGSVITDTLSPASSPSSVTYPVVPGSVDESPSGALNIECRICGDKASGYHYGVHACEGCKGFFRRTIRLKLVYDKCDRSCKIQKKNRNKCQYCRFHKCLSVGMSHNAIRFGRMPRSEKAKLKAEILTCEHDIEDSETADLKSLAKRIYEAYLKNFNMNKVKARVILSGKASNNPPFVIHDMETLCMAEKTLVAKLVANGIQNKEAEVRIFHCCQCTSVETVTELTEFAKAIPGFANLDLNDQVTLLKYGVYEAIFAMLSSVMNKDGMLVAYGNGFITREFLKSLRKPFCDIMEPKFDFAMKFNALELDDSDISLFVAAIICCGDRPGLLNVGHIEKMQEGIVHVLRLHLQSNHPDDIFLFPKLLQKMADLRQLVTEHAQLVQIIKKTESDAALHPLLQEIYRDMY
mouse Estrogen Receptor alpha (Era), Esr1 (gene 13982), sequence (P19785 whole entry, looked up): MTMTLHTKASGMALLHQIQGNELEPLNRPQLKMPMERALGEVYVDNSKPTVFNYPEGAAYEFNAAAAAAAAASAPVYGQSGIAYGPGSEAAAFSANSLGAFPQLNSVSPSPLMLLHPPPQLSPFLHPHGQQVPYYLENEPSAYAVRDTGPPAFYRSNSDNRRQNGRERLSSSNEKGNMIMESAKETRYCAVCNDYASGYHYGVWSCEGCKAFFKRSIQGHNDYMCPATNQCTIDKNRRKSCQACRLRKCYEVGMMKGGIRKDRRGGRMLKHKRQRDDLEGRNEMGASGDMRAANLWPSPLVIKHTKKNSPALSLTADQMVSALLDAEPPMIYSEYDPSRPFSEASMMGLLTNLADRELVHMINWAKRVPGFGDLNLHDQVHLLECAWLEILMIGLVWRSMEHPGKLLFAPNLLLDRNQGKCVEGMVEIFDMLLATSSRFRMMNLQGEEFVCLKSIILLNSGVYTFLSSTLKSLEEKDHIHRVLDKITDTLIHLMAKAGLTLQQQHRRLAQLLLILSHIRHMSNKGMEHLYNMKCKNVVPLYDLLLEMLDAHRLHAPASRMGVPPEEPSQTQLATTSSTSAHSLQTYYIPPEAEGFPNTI

On to `CC(C)c1cccc(O)c1`, for which the result in [1], in assay [3] and in assay [5] was inactive. In addition, the AC50 in [2] and in [4] was 52 µM (active) throughout.

Turning to `CC(=O)C=CC1=C(C)CCCC1(C)C`, the result in assay [1] was inactive.

For `c1ccc2[nH]ccc2c1`, the result in assay [6], in assay [7], in assay [4], in assay [8], in assay [5] and in [9] was inactive.

Regarding `CC1COc2ccccc2N1C(=O)C(Cl)Cl` (stereo unspecified), the compound was classed as inactive in assay [1], in [2], in [3] and in assay [4]. The AC50 in assay [10] was 1.88 µM (active).

As for `CCCCC[Si](OCC)(OCC)OCC`, the compound was called inactive in [6], in assay [7], in assay [4], in [11] and in assay [5].

For the compound `CC(C)(C)C(=O)c1ccccc1`, the result in assay [1] was inactive.

Turning to `CCCCCCCCC`, the call in [1], in assay [2], in [3] and in assay [4] was inactive.

In the case of `O=C1c2ccccc2C(=O)N1SC1CCCCC1`, the compound was classed as inactive in assay [1], in [2], in [4] and in assay [10].

On to `CN(C)CCCN`, for which the outcome in assay [1] was inactive.

For the compound `NCCCN1CCOCC1`, the outcome in assay [1], in [6], in assay [7], in assay [3] and in assay [4] was inactive.

As for `CC(=O)OCCOC(C)=O`, the result in assay [1], in assay [2], in assay [3] and in [4] was inactive.

For `BrC1CCC(Br)C(Br)CCC(Br)C(Br)CCC1Br` (stereo unspecified), the result in [1], in [7], in assay [4], in [12] and in assay [9] was inactive. The concentration at half-maximal activity (AC50) was 19.6 µM (active) in [6] and 60.4 µM (active) in assay [3].

For `CC1(C)C(=O)N(Br)C(=O)N1Cl`, the compound was classed as inactive in assay [4].

As for `CCCOCC(C)O` (stereo unspecified), the result in assay [6], in assay [7] and in assay [9] was inactive.

Regarding `C=CCOc1nc(OCC=C)nc(OCC=C)n1`, the compound was classed as inactive in assay [4].

With `C=CC[N+](C)(C)CC=C`, the result in [4] was inactive.

`CC(C)(C#N)c1cc(Cn2cncn2)cc(C(C)(C)C#N)c1`: the compound was classed as inactive in [4] and in [5].

On to `CC(C)=CCC[C@](C)(O)[C@@H]1CC=C(C)CC1`, for which the result in assay [4] was inactive.

Regarding `CCCCCCCCCCCCCCCC(=O)O`, the result in assay [4], in assay [11] and in [12] was inactive.

For `OC1OC[C@@H](O)[C@H](O)[C@H]1O` (stereo partly specified), the call in assay [4] and in assay [12] was inactive.

Take `CC(=O)O[C@]1(C(C)=O)CC[C@H]2[C@@H]3C[C@H](C)C4=CC(=O)CC[C@]4(C)[C@H]3CC[C@@]21C`: the concentration at half-maximal activity (AC50) in assay [13] was 0.569 µM (active); in assay [14] it was 0.00114 µM (active).

With `C=O`, the outcome in assay [4] was inactive.

Turning to `CCC(=O)/C=C/C1C(C)=CCCC1(C)C` (stereo unspecified), the call in assay [4] and in [5] was inactive.

Take `O=C(O)CCCCCCCC(=O)O`: the compound was classed as inactive in assay [4].

For the compound `CCCCCCCCCCCCCCCC(=O)OC[C@H](O)[C@H]1OC(=O)C(O)=C1O`, the result in assay [6], in [7], in assay [8], in assay [5] and in [9] was inactive. The AC50 in assay [12] was 25 µM (active).

Turning to `O=C(O)c1ccc([N+](=O)[O-])cc1`, in assay [4], the result was inactive.

In the case of `CC(C)=CCCC(C)=CCCC(C)=CCO`, the compound was called inactive in [4] and in [5].

For `CCCCC(CC)COC(=O)/C=C\C(=O)OCC(CC)CCCC` (stereo unspecified), the AC50 in assay [6] is 75.5 µM (active). Also, the outcome in assay [4] and in assay [12] was inactive.

Regarding `Cc1ccc(C(C)C)cc1O`, the concentration at half-maximal activity (AC50) in [4] was 63.6 µM (active).

For the origin of these results see PubChem BioAssay (EPA / NIEHS).
